Source: PubChem
CYP2C19 act = cytochrome P450 2C19 (human) activation; AID 1025; activation factor at 5 µM; P33261; 96,000 tested, under 10 active; recombinant CYP2C19, luciferin-H EGE luminescence; hits give high values; 0 = fully inhibited enzyme, 1 = untreated enzyme;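 active = activation factor of at least 2 at 5 µM in the primary screen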;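 note: 0 = wells with 2.5 mM tranylcypromine and 1 = vehicle-only wells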
Target sequence (P33261 whole entry, looked up): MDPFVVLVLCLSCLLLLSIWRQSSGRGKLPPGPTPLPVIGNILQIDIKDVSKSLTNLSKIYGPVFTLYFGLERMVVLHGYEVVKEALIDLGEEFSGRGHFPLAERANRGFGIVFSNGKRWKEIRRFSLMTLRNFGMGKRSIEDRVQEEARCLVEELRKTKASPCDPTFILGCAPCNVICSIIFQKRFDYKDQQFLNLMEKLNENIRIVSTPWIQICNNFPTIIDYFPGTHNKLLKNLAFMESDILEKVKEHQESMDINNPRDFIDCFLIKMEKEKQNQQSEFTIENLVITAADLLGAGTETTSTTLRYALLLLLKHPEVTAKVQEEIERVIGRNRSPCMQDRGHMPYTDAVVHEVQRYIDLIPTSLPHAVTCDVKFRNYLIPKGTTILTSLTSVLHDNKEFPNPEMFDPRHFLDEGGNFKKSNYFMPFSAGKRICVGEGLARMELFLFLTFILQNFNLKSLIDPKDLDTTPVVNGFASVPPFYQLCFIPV
CYP2C9 inh = human CYP2C9 inhibition; P11712; inhibition, % at 5 µM; hit rate 20% among 96,000; CYP2C9 Supersomes, luciferin-H conversion, luminescence;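 active = blocking of liver enzyme CYP2C9 beyond about 50% at 5 µM, limit read from the data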
MRP-1 activ = MRP-1 activation; H69AR cells + doxorubicin, viability rescue, CellTiter-Glo; viability increase, % at 10 µM; hit rate 0.61% among 140,000;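 active = viability gain under doxorubicin at or above a set limit, the compound median plus 3 SD, cut at about 4.7% in these data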;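 note: MRP-1 overexpressing cells given doxorubicin 25 µM after compound pretreatment; 18-22 h compound pretreatment then 72 h with doxorubicin before readout; 0% = doxorubicin-only wells and 100% = vehicle-treated cells without doxorubicin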
MRP reversal = compounds reversing MRP-mediated drug resistance | H69AR cells + 2 uM doxorubicin, CellTiter-Glo, 72 h | AID 602 | hit rate 0.04% among 85,000 | differential viability (reversal), % at 10 µM;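 active = viability drop by adding the cancer drug above about 55%, with treated viability meeting a 40% cutoff, limit read from the data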;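 note: viability without doxorubicin minus viability with 2 µM doxorubicin for each compound; larger differential means the compound sensitizes cells more to doxorubicin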
CYP2C19 inhib = human CYP2C19 inhibition. P33261. hit rate 21% among 96,000. CYP2C19 Supersomes, luciferin-H EGE luminescence, 30 min. inhibition, % at 5 µM;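 active = CYP2C19 inhibition above a set limit at 5 µM in the primary screen, cut at about 50% in these data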;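 note: plate controls were negative control wells for no effect and 2.5 mM tranylcypromine positive control for full effect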
CYP2C9 activ = activators of human CYP2C9 | P11712 | recombinant CYP2C9, luciferin-H conversion, luminescence; hits give high values; factor 1 = untreated enzyme, 0 = blocked | activation factor at 5 µM | hit rate 1.4% among 96,000;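 active = activation factor of 2 or more for CYP2C9 at a 5 µM dose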;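 note: 0 = sulfaphenazole-blocked wells and 1 = vehicle-only wells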
Starred values were filed as active, the others as inactive; · = not tested or not shown. A selection: hits, their analogues and other compounds. The true share with any hit is near 21%.

SMILES | CYP2C19 act | CYP2C9 inh | MRP-1 activ | MRP reversal | CYP2C19 inhib | CYP2C9 activ
C=CCNc1nc(C2(C)CC3(CC(C)(C)OC3=O)C(=O)O2)cs1 (stereo not drawn) | 0.2 | -22.7 | -1.9 | -3.3 | 79.4* | 1.2
CSc1nc2ccc(S(=O)(=O)N3CCCCC3)cc2s1 | 0.6 | 16.9 | -2.7 | -6.3 | 40.7 | 0.8
Nc1nonc1C(=O)NCCNS(=O)(=O)c1ccc(Br)cc1 | 0.4 | -13.0 | -0.3 | · | 60.0* | 1.1
Cc1cc(C)c(C(=O)COC(=O)[C@H](C)Nc2ccc(C(F)(F)F)cc2[N+](=O)[O-])c(C)c1 | 0.2 | 90.3* | -0.4 | · | 79.0* | 0.1
COc1ccc(C2CC(c3ccccc3)=NN2c2ccc(/C=N/NC(=O)c3ccncc3)cc2)cc1 (stereo not drawn) | 0.8 | 55.9* | -2.6 | · | 17.3 | 0.4
COC(=O)C1=CN(C2CC2)C=C(C(=O)OC)C1c1ccc(C(=O)OC)cc1 | 0.8 | 0.7 | -0.2 | -6.7 | 16.2 | 1
COc1ccc2cc3cc(C(=O)NCc4ccc5c(c4)OCO5)oc3nc2c1 | 0.6 | 64.4* | 0.9 | 1.7 | 35.2 | 0.4
COc1cc2c(cc1OC)-c1cc(N3CCCc4ccccc43)nc(=O)n1CC2 | 0.4 | 69.3* | -1.2 | -18.5 | 59.9* | 0.3
c1ccc2c(c1)OCC(c1nnc3n1-c1ccccc1SC3)O2 (stereo not drawn) | 0 | 84.8* | -1.8 | -0.2 | 95.8* | 0.2
COc1cccc(-n2cnc3cccc(N)c32)c1 | 0.6 | -125.4 | -2.3 | · | 36.8 | 2.3*
CN1CCC(=NNc2ncnc3sc4c(c23)CCCC4)CC1 | · | · | -1.9 | · | · | ·
O=C(c1cccs1)n1nc(-c2ccccc2)nc1NCc1ccc(F)cc1 | 1 | 22.3 | 1.7 | -3.9 | 3.5 | 0.8
O=C(COC(=O)c1cccs1)NCc1ccccc1 | 0.1 | 22.6 | -0.5 | -9.3 | 91.8* | 0.8
CC(=O)c1ccn(S(=O)(=O)c2ccccc2)c1 | · | · | 0.5 | · | · | ·
O=C(Nc1cnc2ccccc2c1)C1COc2ccccc2O1 (stereo not drawn) | 0.1 | 53.7* | 0.0 | 14.1 | 90.5* | 0.5
Cc1ccc(C)c(N2CCN(C(=O)c3ccc4nc(-c5ccco5)c(-c5ccco5)nc4c3)CC2)c1 | 0.6 | 44.8 | 9.9* | 0.7 | 38.9 | 0.6
N#Cc1cccc(-n2nnnc2-c2ccc3c(c2)OCO3)c1 | 0 | 22.3 | -2.0 | 18.9 | 96.7* | 0.8
Cc1ccc(NC2CC(=O)N(Cc3ccccc3)C2=O)cc1 (stereo not drawn) | 0.3 | -45.6 | -2.3 | 6.6 | 67.9* | 1.5
Cc1ccc(-c2nnc(SCC#CCOC(=O)c3ccco3)o2)cc1 | 0.1 | 89.1* | -1.2 | 12.8 | 88.8* | 0.1
Cn1cccc1/C=C1\SC(=O)N(c2ccc(O)cc2)C1=O | · | · | -2.0 | · | · | ·
CCN(C(=O)c1ccc2c(OC)n(CC)nc2c1)c1ccc(OC)cc1 | 0.9 | 6.5 | -1.9 | · | 5.8 | 0.9
CCOC(=O)N1CCN(C(=O)c2ccc3nc(N4CCCCC4)sc3c2)CC1 | 0.8 | 15.0 | -0.7 | -7.6 | 21.5 | 0.8
COc1ccc(Oc2ccc(/C=C/C(=O)c3ccc(O)cc3)cc2[N+](=O)[O-])cc1 | · | · | -4.2 | · | · | ·
CCc1nc(Nc2ccc(OC)c(OC)c2)c2nnn(Cc3ccccc3Cl)c2n1 | · | · | 0.3 | -16.4 | · | ·
Cc1c(Cl)cccc1Nc1nc(N)nc(CN2CCc3ccccc3C2)n1 | 0.7 | 46.2 | -2.6 | -48.5 | 32.9 | 0.5
SMILES | CYP2C19 act | CYP2C9 inh | MRP-1 activ | MRP reversal | CYP2C19 inhib | CYP2C9 activ
CN(C)CCN(Cc1ccccc1)c1ccnc(N(C)C)c1C#N | 1 | 2.5 | -4.3 | 11.6 | -2.9 | 1
Cc1cc2c(c(=O)o1)C1(C(=O)N(C)c3ccccc31)C(C#N)=C(N)O2 (stereo not drawn) | 1 | 7.9 | -0.3 | 25.9 | 2.3 | 0.9
CN(C)S(=O)(=O)c1ccc(C(=O)OCC(=O)NC(=O)NCc2ccccc2)cc1 | 1.2 | -10.9 | -1.5 | 16.1 | -17.3 | 1.1
CC(=O)C1=C(O)C(=O)N(CCc2c[nH]c3ccccc23)C1c1ccc(O)cc1 (stereo not drawn) | 1.1 | 52.9* | -1.9 | -13.0 | -10.8 | 0.5
Cc1ccc(C)n1-c1ccc(N2CCOCC2)c(Br)c1 | 0.9 | 6.3 | -4.9 | 7.8 | 14.5 | 0.9
CC(C)NC(=O)Cn1nc(C(F)(F)F)c2c1CCC2 | · | · | 0.4 | -10.2 | · | ·
CCOC(=O)Cn1c(=O)oc2cc(S(=O)(=O)N3CCn4c3nc3ccccc34)ccc21 | 0.9 | -17.9 | -2.0 | 2.7 | 14.7 | 1.2
O=C(CSc1ccc(F)cc1)N1CCC(c2nc3ccccc3s2)CC1 | 0.8 | 32.9 | -3.4 | · | 23.7 | 0.7
O=C(COc1ccc([N+](=O)[O-])cc1)Nc1ccc(C(=O)NCc2cccnc2)cc1 | 0.9 | 16.3 | -0.8 | · | 12.1 | 0.8
CC1CC(C)CN(C(=O)CCCn2c(=S)[nH]c3ccccc3c2=O)C1 (stereo not drawn) | 0.1 | 39.1 | -3.0 | 13.4 | 85.2* | 0.6
COc1ccccc1CNC(=O)c1ccccc1N | 0.5 | 15.3 | -0.2 | -5.2 | 52.6* | 0.8
Nn1c(COc2ccc(Cl)cc2)nc2ccccc2c1=O | · | · | -0.8 | · | · | ·
COCCn1c(=NC(=O)/C=C/c2ccccc2)sc2cc(NC(C)=O)ccc21 | · | · | -3.9 | · | · | ·
O=S(=O)(Nc1nc2ccccc2nc1NCc1ccco1)c1cccs1 | 1.1 | 78.2* | -7.2 | 11.8 | -7.0 | 0.2
CC(=O)OCCOc1nc(N(C)C)nc(N(C)C)n1 | 0.9 | -11.9 | -1.3 | 0.6 | 5.3 | 1.1
COCCn1c(=S)[nH]c2ccc(N(C)C)cc2c1=O | 0.5 | 32.4 | -1.4 | 12.7 | 51.6* | 0.7
Cc1cnnn1-c1ccc(C(=O)CCl)cc1 | 1.3 | -13.6 | -2.5 | 0.1 | -25.9 | 1.1
COc1cc(C2CC(=O)c3cnc(N4CCN(Cc5ccccc5)CC4)nc3C2)cc(OC)c1OC (stereo not drawn) | 0.2 | 96.7* | -2.9 | -27.6 | 83.7* | 0
COc1ccc(CNC(=O)C(C)OC(=O)C23CC4CC(CC(O)(C4)C2)C3)cc1 (stereo not drawn) | · | · | -0.6 | · | · | ·
CNC(=O)N(C1=NCC(C)(C)S1)c1ccc(F)c(Cl)c1 | 0.1 | 51.1* | -1.3 | -18.2 | 91.2* | 0.5
CC1(C)CC(=O)C2=C(C1)OC(N)=C(C#N)C2c1ccc(OC(=O)N2CCOCC2)cc1 (stereo not drawn) | 0.7 | 59.8* | -1.6 | 6.7 | 31.7 | 0.4
C/C(=N\NC(=O)COc1ccc(C)cc1C(C)C)c1cc2ccccc2o1 | · | · | 1.6 | · | · | ·
CC(C)c1nc(-c2c(N)n(C)c(=O)n(C)c2=O)sc1C(=O)C(C)(C)C | 0.2 | -1.0 | -0.1 | 6.2 | 76.4* | 1
CCc1ccc(C2N(c3ccc(OC)cc3)C(=O)C3CCCN32)cc1 (stereo not drawn) | 0.7 | 76.4* | -3.1 | 75.3 | 32.8 | 0.2
CCCS(=O)(=O)N1CCN(Cc2ccccc2OCC)CC1 | 0.2 | 3.9 | -3.9 | 7.8 | 75.1* | 1
Clc1ccc(OCc2nn3c(-c4ccncc4)nnc3s2)cc1 | 0.1 | 69.2* | -3.0 | 12.2 | 91.9* | 0.3
O=C(CN1CCN(c2ccc(O)cc2)CC1)Nc1cc([N+](=O)[O-])ccc1Cl | · | · | -4.1 | · | · | ·
